HepG2 viability = counter-screen for TGF-b inhibitors: cytotoxicity in HepG2 cells | HepG2 CAGA-GFP viability, ATP luminescence, 18 h | Potency, µM (top dose mostly 46.1 µM), hits mostly cytotoxic | actives 0.76% (n = 410,000) | AID 588856
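HepG2 CAGA-GFP cells (1000/well, DMEM with 1% FBS) received compound, then TGF-beta at 500 pg/mL final, and were incubated 18 hours at 37 degrees C. Viability was read by CellTiter-Glo luminescence. Media-only wells were set as complete cell-killing and DMSO as no toxicity.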
IL-1B inflam inh = inflammasome signaling inhibition, IL-1 beta readout; THP-1 LPS/ATP IL-1B secretion, AlphaLISA, 16 h; active compounds read low; activity change, % at 57.5 µM; actives 4.7% (n = 360,000); AID 743279; in the data active means activity change below about -50%; inconclusive means mostly about -30% to -49%
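THP-1 cells pretreated 1 hr with compounds (up to 57.5 uM final), then stimulated with LPS (250 ng/mL final) plus ATP (1.25 mM final); secreted IL-1B measured by AlphaLISA after 16 hr, decreased signal indicating inhibition.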
DT40 TDP1 CPT = growth inhibition of DT40 Tdp1-/-;hTDP1 cells with camptothecin (screen for TDP1 inhibitors). actives 12% (n = 420,000). Potency, µM (series often up to 46.2 µM), most hits filed as inhibitors. chicken DT40 Tdp1-/-;hTDP1 cells + 20 nM CPT, ATP luminescence, 48 h. AID 686979; further: nearly all actives have a fitted effect of over 55% in size
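Chicken DT40 Tdp1-/- cells stably complemented with human TDP1 were seeded at 400 cells/well in medium containing 20 nM camptothecin, exposed to pin-transferred compounds, and grown at 37 °C for at least 48 hr. Viability was read as ATP luminescence.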
DT40 TDP1 no CPT = qHTS for Inhibitors of human tyrosyl-DNA phosphodiesterase 1 (TDP1): qHTS in cells in absence of CPT | AID 686978, 2013 | Potency, µM (series often up to 46.2 µM), actives largely listed as inhibitors | actives 15% (n = 420,000) | DT40 Tdp1-/- hTDP1 cells, no CPT, ATP luminescence, 48 h; further: nearly all actives have a fitted effect of over 55% in size
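Readout: luminescence from CellTiter-Glo after 30 min in the dark at RT. Cells: DT40 Tdp1-/- with stable hTDP1, 400/well. Exposure: compounds alone, ≥48 hr, 37 °C.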
TGFb SMAD3 inh = TGF-b pathway inhibition; HepG2 CAGA-GFP TGF-b/SMAD3 reporter, GFP fluorescence, 18 h; TGF-beta stimulated, 500 pg/mL final; Potency, µM (highest dose often 46.1 µM), hits mostly inhibitors; actives 1.2% (n = 410,000); further: nearly all actives have a fitted effect of over 65% in size
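HEPG2 CAGA-GFP cells (1000/well, DMEM with 1% FBS) were pre-incubated 2 h at 37 degrees C, given compound by pin tool, then stimulated with TGF-beta at 500 pg/mL final for 18 h before per-cell GFP fluorescence imaging.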
TDP1 block = blocks human tyrosyl-DNA phosphodiesterase 1; Potency, µM (highest dose often 130 µM), hits mostly inhibitors; recombinant TDP1, AlphaScreen DNA substrate cleavage; actives 0.28% (n = 350,000); Q9NUW8; further: nearly all actives have a fitted effect of over 40% in size
Target sequence (Q9NUW8 whole entry, looked up): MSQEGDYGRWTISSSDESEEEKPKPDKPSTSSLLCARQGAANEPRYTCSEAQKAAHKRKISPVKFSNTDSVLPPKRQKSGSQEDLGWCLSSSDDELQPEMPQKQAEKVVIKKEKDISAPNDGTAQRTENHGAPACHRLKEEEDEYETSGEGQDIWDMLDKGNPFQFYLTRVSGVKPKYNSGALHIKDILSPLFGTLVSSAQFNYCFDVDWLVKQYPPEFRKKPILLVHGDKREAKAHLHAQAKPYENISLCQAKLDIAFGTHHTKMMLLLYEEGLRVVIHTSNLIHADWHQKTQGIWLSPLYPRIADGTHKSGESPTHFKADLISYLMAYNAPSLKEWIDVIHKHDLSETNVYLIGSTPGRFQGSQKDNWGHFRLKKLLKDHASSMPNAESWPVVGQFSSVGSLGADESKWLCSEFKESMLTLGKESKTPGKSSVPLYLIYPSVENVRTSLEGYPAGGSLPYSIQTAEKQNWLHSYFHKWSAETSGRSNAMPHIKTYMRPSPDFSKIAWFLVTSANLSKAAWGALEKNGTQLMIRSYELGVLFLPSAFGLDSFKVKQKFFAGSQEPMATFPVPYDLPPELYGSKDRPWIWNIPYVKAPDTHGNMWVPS
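AlphaScreen read-out: signal falls as enzyme removes the 3' tyrosine-FITC from a 5'-biotinylated DNA oligo (15 nM, 5 min, RT). Enzyme was E. coli-made recombinant Tdp1 at 1 nM, exposed to compound for 15 min beforehand; beads 10 ug/ml, 10 min.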
A number is an active result; – = inactive; ? = inconclusive; · = no result shown; ! = a repeat was not active. Compounds with a hit are over-represented: about 18% of the library has one in this group of screens. Unless noted, the call rests on the fitted dose curve; in most records, active means well fitted curve in the direction sought with a large enough effect; inconclusive means small, poorly fitted or top-dose-only effect, or another doubt; inactive means no such curve, though single readings can be large; an effect the other way counts as inactive or inconclusive.

SMILES	HepG2 viability	IL-1B inflam inh	DT40 TDP1 CPT	DT40 TDP1 no CPT	TGFb SMAD3 inh	TDP1 block
COc1ccc(/C=C/C(=O)C2(O)CCCCC2)cc1	–	-92	?	?	–	·
CCCCNC(=O)c1oc2ccc(S(=O)(=O)N3CCCC3)cc2c1C	–	–	?	?	–	·
COc1ccc(-c2nc(Cn3c(SCc4cccc(F)c4)nc4cccnc43)c(C)o2)cc1	–	·	?	?	?	–
Cc1cc(O)c(C(c2ccc(Cl)cc2)N2CCN(c3ccccc3)CC2)c(=O)n1Cc1ccco1 (centres undefined)	–	·	–	–	–	–
CC(=O)N(O)c1ccc(/C=C2\C=Cc3ccccc32)cc1	–	·	1.4µM	3.2µM	–	·
O=S(=O)(c1ccccc1)c1ncc(C(F)(F)F)cc1Cl	–	-106	4.1µM	3.7µM	?	–
Cc1ccc(NC(=O)Nc2nnc(N(C)Cc3ccccc3)s2)cc1	–	·	–	–	?	–
COc1ccc(-c2oc3ccc(-c4ccc5c(c4)OCO5)cc3c2-c2ccc(OC)nc2)cc1	–	–	?	?	?	·
Cc1ccc(Nc2cc(C)nc3ccccc23)c(C)c1	–	-95	12µM	12µM	?	·
O=C(O)c1ccc2c(c1)S(=O)(=O)c1ccccc1C2=O	–	–	–	–	–	·
O=[N+]([O-])c1ccc(Cl)c(CN2CCC(O)CC2)c1	–	–	–	–	–	–
c1ccc(Nc2ccccn2)cc1	–	–	?	25.9µM	–	–
O=C1C=C(Nc2ccc(O)cc2)CC(c2ccco2)C1 (centres undefined)	–	–	21µM	23µM	–	–
COc1ccc(NC(=O)c2ccc3c(c2)c(C)c(C)n3Cc2ccc(F)cc2)cc1	–	·	5.2µM	4.6µM	–	–
Cc1ccc(NC(=O)CC(=O)c2ccccc2)cc1C	–	–	?	?	?	–
CC1(C)[N+]([O-])=C2C(=[N+]([O-])C1(C)C)c1ccccc1/C2=N\O	–	–	–	–	–	–
O=C1NC(Cc2ccc(O)cc2)c2nc3ccc(F)cc3c(=O)n2-c2ncccc21 (centres undefined)	–	–	–	?	–	·
CCOC(=O)N1CCN(C(=O)CNC(=O)c2ccc(Br)cc2)CC1	–	–	–	–	–	–
CC1CCCN(C(=O)c2ccc3c(=O)n(Cc4ccc5c(c4)OCO5)c(=S)[nH]c3c2)C1 (centres undefined)	–	?	16µM	23µM	–	–
COCCCn1c(C)cc(C(=O)COC(=O)CCc2nc3ccccc3c(=O)[nH]2)c1C	–	-76.1	–	–	–	–
COc1ccccc1NC(=O)CN1C(=O)c2cccc3cccc1c23	–	·	?	18µM	–	–
O=C(CNc1cccc(S(=O)(=O)N2CCCCCC2)c1)Nc1cccc([N+](=O)[O-])c1	–	–	?	23.1µM	?	–
COc1cccc(/C(O)=C/c2nc3ccc(C(=O)NCCc4cccc(C)c4)cc3[nH]c2=O)c1	–	–	–	–	–	–
O=C1Nc2ccccc2/C1=C/C(=O)c1cccs1	14µM	-119	6.5µM	8.2µM	?	–
COc1ccc(Br)cc1C1NC(c2ccc3c(c2)OCO3)=CC(c2ccccc2O)N1 (centres undefined)	–	·	?	10µM	?	–
Cc1cc(C(=O)CSc2nc3ccccc3[nH]2)c(C)n1C	–	–	?	?	–	–

Assay outcomes from PubChem BioAssay.
